{"source": "PubChem BioAssay (EPA / NIEHS)", "note": "Where “and” joins values, the source holds several entries; their conditions need not be identical. Equal entries are not always repeated. Results filed as inconclusive are left out. Calls of active or inactive are those of the source. The calls were made as follows: active = hit-call score of the fitted dose curve at least 0.9, where 1 is the maximum; inconclusive = response in the unintended direction; inactive = score below 0.9."}
{"experiment": "ACEA_ER_AUC_viability: ACEA Biosciences xCELLigence Real-Time Cell Analysis on Estrogen Receptor Agonism for Viability (AID 2283782);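 also: continuous compound exposure with impedance area under curve over 80 h; hit means loss of impedance signal meaning reduced cell growth or viability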", "experimental": "ACEA_ER is a cell-based, single-readout assay that uses T47D, a human breast cell line, with measurements taken at 80 hours after chemical dosing in a 96-well plate, although TO2 (mc0.srcf) used a 384-well plate. Differences in plate size can be ignored given data normalization.ACEA_ER_AUC_viability is one of two assay component(s) measured or calculated from the ACEA_ER assay. It is designed to make measurements of real-time cell-growth kinetics, a form of growth reporter, as detected with electrical impedance signals by Real-Time Cell Electrode Sensor (RT-CES) technology.Data from the assay component ACEA_ER_AUC_viability was analyzed in the positive analysis fitting direction relative to DMSO as the negative control and baseline of activity. Using a type of growth reporter, loss-of-signal activity can be used to understand changes in the viability. Furthermore, this assay endpoint can be referred to as a secondary readout, because this assay has produced multiple assay endpoints where this one serves a viability function. To generalize the intended target to other relatable targets, this assay endpoint is annotated to the cell cycle intended target family, where the subfamily is cytotoxicity.\nThe xCELLigence system Multi-E-Plate stations were used to measure the time-dependent response to chemicals. Each compound was tested in an eight-point, 1:4 serial dilution series starting at a maximum final concentration of 100 uM. A maximum starting concentration of 0.5% DMSO was present in the 100 uM chemical samples and was diluted along with the test article dilution series. The screen was performed in biological duplicate using two separate, 96-well, E-Plates 96 for each dilution series (n = 2). Positive controls (MG132 and E2) and a negative control (assay media) were tested in quadruplicate on each testing plate. Then, 0.5% and 0.125% DMSO were tested in duplicates in each plate to serve as solvent controls for the 2 highest concentrations of testing compounds: 100 uM and 25 uM. Reference compounds were tested with 8 concentrations with 1:5 serial dilutions. All screening was carried out by ACEA Biosciences, Inc. (San Diego, CA). T-47D cells purchased from ATCC were maintained in RPMI1640 media supplemented with 10% characterized fetal bovine serum (FBS). Before screening, T-47D cells were preconditioned in assay medium: phenol red-free RPMI1640 supplemented with 10% charcoal-stripped FBS. Cells were then detached and seeded in E-Plates 96 in assay medium. After overnight monitoring of growth once every hour, compounds were added to […] cells and remained in the medium until the end of the experiment. Cellular responses were then recorded once every 5 min for the first 5 h, and once every hour for an additional 100 h."}
{"smiles": "COC(=O)c1ccc(I)cc1S(=O)(=O)NC(=O)Nc1nc(C)nc(OC)n1", "outcome": "inactive"}
{"smiles": "Oc1ccc(C(c2ccc(O)cc2)C(Cl)(Cl)Cl)cc1", "AC50": "83.7 µM (active)"}
{"smiles": "CN(C)C(=O)Nc1ccc(Cl)c(Cl)c1", "outcome": "inactive"}
{"smiles": "O=C(O)C1(C(=O)Nc2ccc(Cl)cc2Cl)CC1", "outcome": "inactive"}
{"smiles": "O=C(Nc1ccc([N+](=O)[O-])cc1Cl)c1cc(Cl)ccc1O", "AC50": "2.89 µM (active)"}
{"smiles": "CCC(C)OC(=O)N1CCCCC1CCO", "note": "(stereo unspecified)", "outcome": "inactive"}
{"smiles": "CCCCC(CC)CN1C(=O)C2C3C=CC(C3)C2C1=O", "note": "(stereo unspecified)", "AC50": "70.2 µM (active)"}
{"smiles": "O=C(O)c1ccccc1", "outcome": "inactive"}
{"smiles": "Cc1nn(C)c(Oc2ccccc2)c1C=NOCc1ccc(C(=O)OC(C)(C)C)cc1", "outcome": "inactive"}
{"smiles": "COc1c(Cl)ccc(Cl)c1C(=O)O", "outcome": "inactive"}
{"smiles": "CCOC(=O)NCCOc1ccc(Oc2ccccc2)cc1", "AC50": "95.3 µM (active)"}
{"smiles": "CCCCCCC(C)OC(=O)COc1nc(F)c(Cl)c(N)c1Cl", "note": "(stereo unspecified)", "AC50": "14.3 µM (active)"}
{"smiles": "c1ccc(Nc2ccccc2)cc1", "outcome": "inactive"}
{"smiles": "C=CCOC(Cn1ccnc1)c1ccc(Cl)cc1Cl", "note": "(stereo unspecified)", "AC50": "50 µM (active)"}
{"smiles": "c1ccc2[nH]c(-c3cscn3)nc2c1", "outcome": "inactive"}
{"smiles": "CCCOC(=O)c1ccc(C(=O)OCCC)nc1", "outcome": "inactive"}
{"smiles": "CCOC(=O)COc1cc(-n2ncc(C(F)(F)F)c(C)c2=O)c(F)cc1Cl", "outcome": "inactive"}
{"smiles": "CC(C)CCCCCCc1ccc(O)cc1", "AC50": "20.2 µM (active) and 21.5 µM (active) and 20.6 µM (active)"}
{"smiles": "COC(=O)CSc1cc(N=c2sc(=O)n3n2CCCC3)c(F)cc1Cl", "outcome": "inactive"}
{"smiles": "CCCCC(CC)COC(=O)c1ccccc1C(=O)O", "note": "(stereo unspecified)", "outcome": "inactive"}
{"smiles": "CCCCOCCOCCOCc1cc2c(cc1CCC)OCO2", "outcome": "inactive"}
{"smiles": "CCSC(=O)N(CC(C)C)CC(C)C", "outcome": "inactive"}
{"smiles": "N#CSCSc1nc2ccccc2s1", "AC50": "10.9 µM (active)"}
{"smiles": "S=C(S)NCCNC(=S)S.[Mn+2].[S-]C([S-])=NCCN=C([S-])[S-].[Zn+2]", "outcome": "inactive"}
{"smiles": "CCCCCOC(=O)COc1cc(N2C(=O)C3=C(CCCC3)C2=O)c(F)cc1Cl", "outcome": "inactive"}
{"smiles": "CSC(=O)c1cccc2nnsc12", "outcome": "inactive"}
